# Laboratory results: PMC5540273 (PLoS ONE, 2017)
# Test system: DYRK2
# Settings: concentration: 1 μM, replicates: in singlicate; n = 1
# 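Note: KINOMEscan kinase panel screen.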
row,Structure (SMILES),%Inh
1,COC(=O)c1cccc(NC(=O)NCCNc2ccnc(Nc3ccc(F)cc3)n2)c1 [GSK1379883],5%
2,CN1c2ccc(-c3ccc(C(=O)NCCO)cc3)cc2-c2[nH]ncc2S1(=O)=O,31%
3,CC(C)(C)c1ccc(-n2cnc3c(N)ncnc32)cc1 [SKF-97263],3%
4,Nc1nc(-c2cccnc2)c(-c2ccnc3ccccc23)s1 [GW684083],9%
5,CSc1ccc(NC2=C(c3ccccc3Cl)C(=O)NC2=O)cc1 [SB-342411],3%
6,Cc1ccc(C)c(NC(=O)NCCNc2ccnc(Nc3ccc(F)cc3)n2)c1 [GSK1379878],3%
7,COc1ccc(-c2oc3ncnc(N)c3c2-c2ccc(OC)cc2)cc1 [SB-589132],18%
8,Cl.Cn1ccc(-c2cccc(Nc3ccnc4cc(-c5nccs5)ccc34)c2)n1 [GW525701],0%
9,Cn1cc(-c2ccc3c(c2)CCN3C(=O)Cc2cccc(C(F)(F)F)c2)c2c(N)ncnc21 [GSK2606414],27%
10,FC(F)(F)c1cc(Nc2nccc(-c3c(-c4ccc(Cl)cc4)nn4ncccc34)n2)ccc1Cl [GW829351],0%
11,O=C(CCO)NCCn1ccc2ncnc(Nc3ccc(Oc4cccc(C(F)(F)F)c4)c(Cl)c3)c21,0%
12,COc1ccc(NC(=O)Nc2ccc(C)c(-c3ccc(C(=O)Nc4ccncc4)cc3)c2)cc1 [GSK1398475],6%
13,CSc1nn2c(=O)cc(N3CCOCC3)nc2n1Cc1cccc(Cl)c1Cl [GSK2347225],8%
14,CS(=O)(=O)CCNCc1nc(-c2ccc3ncnc(Nc4ccc(OCc5cccc(F)c5)c(Cl)c4)c3c2)cs1.Cl [GW583340],16%
15,Nc1nc(-c2ccc3c(N)n[nH]c3c2)cc(N2CCC[C@@H](C(=O)Nc3ccccc3)C2)n1.O=C(O)C(F)(F)F.O=C(O)C(F)(F)F [GSK2288359],32%
16,C[C@H]1CC[C@@H](C(=O)Nc2ccccc2)CN1c1cc(-c2ccc3c(N)n[nH]c3c2)nc(N)n1 [GSK2283293],7%
17,CN1CCC(n2cnc(-c3ccc(F)cc3)c2-c2ccnc(NC3CCNCC3)n2)CC1 [SB-229482],6%
18,COc1ccc(-c2nc3n(c2-c2ccncc2)CCC3)cc1 [SKF-104493],0%
19,Cc1cc(N2CCC(NS(=O)(=O)c3ccc(F)cc3)CC2)nc(Nc2cccc(C#N)c2)n1.O=C(O)C(F)(F)F [GSK1653537],5%
20,CCc1nc(-c2cccc(N(C)S(=O)(=O)c3ccccc3)c2)c(-c2ccnc(Nc3ccc(N4CCN(C(C)=O)CC4)nc3)n2)s1 [GSK1645895],29%
21,Nc1n[nH]c2nnc(-c3ccccc3)cc12 [SB-517389],57%
22,CCC(CC)(CC)n1cnc2c(N)ncnc21 [SKF-97620],20%

# Test system: EGFR
# Settings: concentration: 1 μM, replicates: in singlicate; n = 1
row,Structure (SMILES),%Inh
1,c1ccc(-c2ccc3c(-c4ccnc(Nc5ccc6c(c5)OCCO6)n4)cnn3n2)cc1 [GW818941],14%
2,CCCc1ccc(S(=O)(=O)NC2CCN(c3ccnc(Nc4ccc(OC)cc4)n3)C2)cc1 (stereo not drawn) [GSK1379737],32%
3,Clc1cccc(-c2nc(Nc3ccncc3)c3ccccc3n2)c1 [GW873004],10%
4,Cc1ccc(O)cc1Nc1cc(C(F)(F)F)nc2ccc(-c3ccncc3)cc12 [GW630823],15%
5,COc1cc2ncnc(Nc3ccc(OCc4ccccc4Br)c(Cl)c3)c2cc1OC.Cl [GI261590],99.9%
6,Clc1ccc(-c2cc(-c3c[nH]nc3-c3ccccn3)ccn2)cc1 [GW681251],24%
7,CC(C)(C)OC(=O)NC1CCCN(c2cc(-c3ccc4c(N)n[nH]c4c3)nc(N)n2)C1 (stereo not drawn) [GSK2286096],27%
8,Cc1cccc(-c2nc(Nc3ccc4[nH]nnc4c3)c3ccccc3n2)n1 [GW867587],0%
9,O=C(Nc1ccccc1)Nc1ccc(Oc2ccc3nccn3n2)cc1,23%
10,CNc1nccc(-c2c(-c3ccc(F)cc3)ncn2CCCN2CCOCC2)n1 [SB-222516],10%
11,Fc1cccc(COc2ccc(Nc3ncnc4sc(-c5ccc[nH]5)cc34)cc2Cl)c1 [GW707818],100%
12,O=C(Nc1ccccc1F)NC1CCN(c2ccnc(Nc3ccc(F)cc3)n2)C1 (stereo not drawn) [GSK1379722],0%
13,Cl.Cl.c1ccc(-c2cc3ccncc3cc2OC2CCNCC2)cc1 [GSK1122999],23%
14,Fc1cccc(COc2ccc(Nc3ncnc4cc[nH]c34)cc2Cl)c1,100%
15,COC(=O)c1cccc(NC(=O)NCCNc2ccnc(Nc3ccc(F)cc3)n2)c1 [GSK1379883],3%
16,CN1c2ccc(-c3ccc(C(=O)NCCO)cc3)cc2-c2[nH]ncc2S1(=O)=O,0%
17,CC(C)(C)c1ccc(-n2cnc3c(N)ncnc32)cc1 [SKF-97263],38%
18,Nc1nc(-c2cccnc2)c(-c2ccnc3ccccc23)s1 [GW684083],0%

row,Structure (SMILES),%Inh
1,CSc1ccc(NC2=C(c3ccccc3Cl)C(=O)NC2=O)cc1 [SB-342411],18%
2,Cc1ccc(C)c(NC(=O)NCCNc2ccnc(Nc3ccc(F)cc3)n2)c1 [GSK1379878],10%
3,COc1ccc(-c2oc3ncnc(N)c3c2-c2ccc(OC)cc2)cc1 [SB-589132],0%
4,Cl.Cn1ccc(-c2cccc(Nc3ccnc4cc(-c5nccs5)ccc34)c2)n1 [GW525701],11%
5,Cn1cc(-c2ccc3c(c2)CCN3C(=O)Cc2cccc(C(F)(F)F)c2)c2c(N)ncnc21 [GSK2606414],20%
6,FC(F)(F)c1cc(Nc2nccc(-c3c(-c4ccc(Cl)cc4)nn4ncccc34)n2)ccc1Cl [GW829351],24%
7,O=C(CCO)NCCn1ccc2ncnc(Nc3ccc(Oc4cccc(C(F)(F)F)c4)c(Cl)c3)c21,100%
8,COc1ccc(NC(=O)Nc2ccc(C)c(-c3ccc(C(=O)Nc4ccncc4)cc3)c2)cc1 [GSK1398475],33%
9,CSc1nn2c(=O)cc(N3CCOCC3)nc2n1Cc1cccc(Cl)c1Cl [GSK2347225],39%
10,CS(=O)(=O)CCNCc1nc(-c2ccc3ncnc(Nc4ccc(OCc5cccc(F)c5)c(Cl)c4)c3c2)cs1.Cl [GW583340],99.9%
11,Nc1nc(-c2ccc3c(N)n[nH]c3c2)cc(N2CCC[C@@H](C(=O)Nc3ccccc3)C2)n1.O=C(O)C(F)(F)F.O=C(O)C(F)(F)F [GSK2288359],24%
12,C[C@H]1CC[C@@H](C(=O)Nc2ccccc2)CN1c1cc(-c2ccc3c(N)n[nH]c3c2)nc(N)n1 [GSK2283293],30%
13,CN1CCC(n2cnc(-c3ccc(F)cc3)c2-c2ccnc(NC3CCNCC3)n2)CC1 [SB-229482],17%
14,Cc1cc(N2CCC(NS(=O)(=O)c3ccc(F)cc3)CC2)nc(Nc2cccc(C#N)c2)n1.O=C(O)C(F)(F)F [GSK1653537],50%
15,CCc1nc(-c2cccc(N(C)S(=O)(=O)c3ccccc3)c2)c(-c2ccnc(Nc3ccc(N4CCN(C(C)=O)CC4)nc3)n2)s1 [GSK1645895],79%
16,Nc1n[nH]c2nnc(-c3ccccc3)cc12 [SB-517389],34%
17,CCC(CC)(CC)n1cnc2c(N)ncnc21 [SKF-97620],0%
